Molecules are shown by their SMILES. The source made the active and inactive calls.

This is an account of results in PubChem BioAssay.

Assay [1] concerns Wnt5a (protein binding on small-molecule microarray). The assay can be described thus: Wnt5a binders on small-molecule microarray, primary screen, biophysical, 635/667 nm fluorescence (AID 1142).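 Also: fluorescence read at 667 nm with signal to noise per printed feature.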 To be noted: 635 nm fluorescence, higher = more signal.
Assay [2] is described as follows: cell viability in Huh7 cells, primary screen, cytotoxicity control for HCV replication inhibitor project, CellTiter-Glo luminescence, basal, 48 h (AID 1143).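 Also: Huh7 hepatoma cells carrying a hepatitis C replication reporter with no stimulus; test concentration not given here.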 To be noted: Huh7 HCV replicon, higher = more signal, called active from +8 up or from −8 down. (In general: Cellular ATP, detected with luciferase, serves as a proxy for viable cell number.)
Assay [3] is described as follows: CREB reporter modulators without forskolin, primary screen, cell-based, PC12, CRE-LacZ reporter, unstimulated (AID 1145). To be noted: no forskolin, luminescence, 4.5 h, higher = more signal, called active from +8 up or from −8 down.
Assay [4] in a line: CREB reporter modulators under forskolin, primary screen, cell-based, PC12, CRE-LacZ reporter, forskolin-stimulated (AID 1146).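 Also: PC12 cells with 6xCRE LacZ reporter stimulated by forskolin 10 µM; beta-galactosidase reporter signal reflecting CREB driven transcription.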 The conditions noted are these: luminescence, 4.5 h, higher = more signal, called active from +8 up or from −8 down.
Assay [5] has as its target Streptavidin (Streptomyces avidinii) (UniProt P22629). The assay can be described thus: streptavidin binders on small-molecule microarray, primary screen, artefact control for SMM compound annotation, biophysical, 635/667 nm fluorescence (AID 1147).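 Also: signal reflects streptavidin binding to arrayed compounds as a control protein.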 The conditions noted are these: streptavidin binding, higher = more signal.
A short description of assay [6]: small-molecule binders of probe aInhba, primary screen, biochemical, small-molecule microarray, 635/667 nm fluorescence (AID 1148).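 Also: score merges 667nm spot fluorescence with signal-to-noise for antibody binding to printed compounds.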 The conditions noted are these: higher = more signal.
Assay [7] deals with Torsin-1A (Homo sapiens) (UniProt O14656). Kind of assay: torsin A binders from cell lysate, primary screen, small-molecule microarray, wild-type, 635/667 nm (AID 1149). To be noted: COS7 hTOR1A-WT lysate, 635 nm fluorescence, higher = more signal.
The target is the same in assay [8]. Kind of assay: small-molecule binders of mutant TOR1A in lysate, primary screen, cell lysate, small-molecule microarray, COS7 lysate, 635/667 nm fluorescence (AID 1150).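 Also: score pools 667 nm emission and signal to noise measuring lysate protein binding.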 The conditions noted are these: COS7 hTOR1A mutant lysate, 635 nm fluorescence, higher = more signal.
Assay [9] deals with Sonic hedgehog protein (Shh). The assay can be described thus: small-molecule binders of Shh protein, primary screen, biochemical, small-molecule microarray, 635/667 nm fluorescence (AID 1151).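 Also: Shh protein binding to compounds spotted on small-molecule microarray slides; score combines spot fluorescence intensity with signal-to-noise across triplicate slides.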 The conditions noted are these: small-molecule microarray binding, 635 nm fluorescence; higher = more signal.
Assay [10] is described as follows: E. coli DRC41 culture turbidity changes, primary screen, E. coli filamentation inducer project, strain DRC41, OD650, 48 h (AID 1152).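 Also: E. coli MC1000 strain DRC41 lacking acrAB efflux pump and sulA.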 The conditions noted are these: E. coli DRC41 (acrAB sulA), higher = more signal, called active from +8 up or from −8 down.
The nature of assay [11]: small-molecule binders of probe aLefty1, primary screen, biochemical, small-molecule microarray, 635/667 nm fluorescence (AID 1153).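 Also: score merges spot fluorescence with signal-to-noise ratio from the scanned slide images.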 To be noted: higher = more signal.
Assay [12] can be described thus: PSAC antagonists in infected red cells, primary screen, cell-based, P. falciparum Indochina, OD700, 1 h (AID 1154). The conditions noted are these: P. falciparum Indochina infected RBC osmotic lysis, higher = more signal, called active from +8 up or from −8 down.
Assay [13] can be described thus: PSAC antagonists in infected red cells, primary screen, cell-based, P. falciparum Indochina, OD700, 2 h (AID 1155).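 Also: lysis reports solute entry through the parasite surface anion channel PSAC; channel blockers reduce lysis of infected cells.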 To be noted: P. falciparum Indochina infected erythrocytes, osmotic lysis OD700; higher = more signal, called active from +8 up or from −8 down.
The nature of assay [14]: osmotic lysis modulators in infected erythrocytes, primary screen, PSAC antagonist project, cell-based, P. falciparum Indochina, OD700, 3 h (AID 1156). The conditions noted are these: higher = more signal, called active from +8 up or from −8 down.
Assay [15] can be described thus: PSAC antagonists in infected red cells, primary screen, cell-based, P. falciparum Indochina, OD700, 18 h (AID 1157). To be noted: P. falciparum Indochina infected erythrocytes, osmotic lysis OD700, 18 h; higher = more signal, called active from +8 up or from −8 down.
A short description of assay [16]: modulators of S6 phosphorylation in cells, primary screen, cell-based, A549, cytoblot, luminescence, serum-stimulated (AID 1158).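 Also: serum-stimulated A549 lung adenocarcinoma cells; signal is phosphorylated S6 detected by cytoblot immunostaining with HRP secondary.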 The conditions noted are these: A549 phospho-S6 cytoblot, 5 h, higher = more signal.
In assay [17] the target is NADPH oxidase 2 (Homo sapiens) (UniProt P04839). The assay can be described thus: NOX2-dependent H2O2 signal modulators, primary screen, NOX inhibitor project, cell-based, HEK293-NOX2, PMA-stimulated, Amplex Red fluorescence (AID 1159). Also: test concentration not given here. The conditions noted are these: 45 min, higher = more signal, called active from +8 up or from −8 down.
The target of assay [18] is NADPH oxidase 4 (Homo sapiens) (UniProt Q9NPH5). The assay can be described thus: NOX4-dependent H2O2 signal modulators, primary screen, NOX inhibitor project, cell-based, HEK293-NOX4, tetracycline-induced, Amplex Red fluorescence (AID 1160). The conditions noted are these: 45 min, higher = more signal, called active from +8 up or from −8 down.
Assay [19] deals with NADPH oxidase 5 (Homo sapiens) (UniProt Q96PH1). Kind of assay: NOX5-dependent H2O2 signal modulators, primary screen, NOX inhibitor project, cell-based, HEK293-NOX5, Amplex Red fluorescence (AID 1161). The conditions noted are these: HEK293-NOX5, ionomycin, 45 min, higher = more signal.
Assay [20] is described as follows: A549 cell viability effects, profiling panel, calcein-AM fluorescence, 48 h, basal (AID 1162). Also: test concentration not given here. To be noted: higher = more signal.

Chain of Streptavidin (Streptomyces avidinii) (P22629 whole entry, looked up): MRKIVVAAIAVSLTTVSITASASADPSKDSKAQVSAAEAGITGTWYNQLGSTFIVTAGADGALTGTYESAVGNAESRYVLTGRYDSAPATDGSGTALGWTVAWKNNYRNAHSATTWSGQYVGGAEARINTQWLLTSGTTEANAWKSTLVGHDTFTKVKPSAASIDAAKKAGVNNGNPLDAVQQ
Chain of Torsin-1A (Homo sapiens) (O14656 whole entry, looked up): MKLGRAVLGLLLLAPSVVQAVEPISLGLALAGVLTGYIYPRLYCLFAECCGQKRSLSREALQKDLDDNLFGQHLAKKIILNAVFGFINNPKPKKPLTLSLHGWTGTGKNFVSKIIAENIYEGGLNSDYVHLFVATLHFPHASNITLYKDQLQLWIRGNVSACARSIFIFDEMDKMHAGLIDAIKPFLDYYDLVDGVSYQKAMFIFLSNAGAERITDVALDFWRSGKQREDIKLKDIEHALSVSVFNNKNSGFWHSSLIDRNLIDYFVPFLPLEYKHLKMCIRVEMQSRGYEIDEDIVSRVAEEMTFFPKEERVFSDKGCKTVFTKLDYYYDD
Chain of NADPH oxidase 5 (Homo sapiens) (Q96PH1 whole entry, looked up): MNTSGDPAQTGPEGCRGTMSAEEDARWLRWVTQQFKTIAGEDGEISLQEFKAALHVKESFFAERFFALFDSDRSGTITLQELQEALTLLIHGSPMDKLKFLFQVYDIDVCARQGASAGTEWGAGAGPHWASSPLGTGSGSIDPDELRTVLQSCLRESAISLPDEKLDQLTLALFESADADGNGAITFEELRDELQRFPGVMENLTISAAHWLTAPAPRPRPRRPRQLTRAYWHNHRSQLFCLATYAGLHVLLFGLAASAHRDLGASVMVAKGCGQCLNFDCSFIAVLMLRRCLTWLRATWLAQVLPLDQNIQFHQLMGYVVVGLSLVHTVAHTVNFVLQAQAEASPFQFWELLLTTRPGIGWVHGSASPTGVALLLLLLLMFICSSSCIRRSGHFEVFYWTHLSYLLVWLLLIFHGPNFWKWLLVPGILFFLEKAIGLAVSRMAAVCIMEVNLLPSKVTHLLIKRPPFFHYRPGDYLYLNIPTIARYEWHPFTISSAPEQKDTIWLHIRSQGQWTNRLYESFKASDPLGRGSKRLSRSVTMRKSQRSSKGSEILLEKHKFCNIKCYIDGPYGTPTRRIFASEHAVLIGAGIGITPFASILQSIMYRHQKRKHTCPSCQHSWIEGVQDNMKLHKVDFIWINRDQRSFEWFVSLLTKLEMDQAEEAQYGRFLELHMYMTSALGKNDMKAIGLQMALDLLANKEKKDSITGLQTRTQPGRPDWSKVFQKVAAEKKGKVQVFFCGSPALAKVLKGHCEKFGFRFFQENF
Chain of NADPH oxidase 2 (Homo sapiens) (P04839 whole entry, looked up): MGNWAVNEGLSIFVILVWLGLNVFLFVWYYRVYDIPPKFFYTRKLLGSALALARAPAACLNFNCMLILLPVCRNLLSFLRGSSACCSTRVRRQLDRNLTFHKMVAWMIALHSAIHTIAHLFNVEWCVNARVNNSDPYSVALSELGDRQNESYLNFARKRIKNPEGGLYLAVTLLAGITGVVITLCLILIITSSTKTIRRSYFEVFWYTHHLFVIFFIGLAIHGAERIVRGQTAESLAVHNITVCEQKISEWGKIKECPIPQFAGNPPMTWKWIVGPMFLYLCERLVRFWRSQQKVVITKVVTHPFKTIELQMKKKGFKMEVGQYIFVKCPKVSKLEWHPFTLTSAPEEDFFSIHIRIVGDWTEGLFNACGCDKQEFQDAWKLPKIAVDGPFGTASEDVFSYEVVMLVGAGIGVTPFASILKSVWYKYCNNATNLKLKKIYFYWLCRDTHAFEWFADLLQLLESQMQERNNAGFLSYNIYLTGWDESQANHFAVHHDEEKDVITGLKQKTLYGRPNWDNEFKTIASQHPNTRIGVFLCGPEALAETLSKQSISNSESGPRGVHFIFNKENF
Chain of NADPH oxidase 4 (Homo sapiens) (Q9NPH5 whole entry, looked up): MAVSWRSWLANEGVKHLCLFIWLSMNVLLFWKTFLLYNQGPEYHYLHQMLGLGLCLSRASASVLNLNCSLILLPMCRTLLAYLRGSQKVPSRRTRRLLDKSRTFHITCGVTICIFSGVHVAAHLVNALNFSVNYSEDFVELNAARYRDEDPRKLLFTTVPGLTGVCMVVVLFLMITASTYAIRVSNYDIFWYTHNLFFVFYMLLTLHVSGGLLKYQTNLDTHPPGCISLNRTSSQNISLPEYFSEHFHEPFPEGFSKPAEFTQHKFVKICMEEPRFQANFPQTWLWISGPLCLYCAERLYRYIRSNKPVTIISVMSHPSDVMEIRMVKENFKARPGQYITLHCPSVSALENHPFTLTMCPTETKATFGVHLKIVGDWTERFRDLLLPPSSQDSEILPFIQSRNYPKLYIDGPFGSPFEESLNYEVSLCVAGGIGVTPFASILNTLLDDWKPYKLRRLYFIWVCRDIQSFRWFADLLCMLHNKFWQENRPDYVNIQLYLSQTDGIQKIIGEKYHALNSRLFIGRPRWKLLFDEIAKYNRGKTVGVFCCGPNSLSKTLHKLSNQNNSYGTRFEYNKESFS

As to `CCCCCCC#C[Si](O[C@H](c1ccccc1)c1cn(Cc2ccccc2)nn1)(C(C)C)C(C)C`, the composite z-score in assay [1] is -0.0163; in [5] it was 0.239; in assay [6], -0.128; in assay [7], 0.122; in [8], 0.345; in assay [9], 0.609. The composite z-score in assay [11] is -0.101. Besides, the z-score in assay [2] was -1.53 (inactive); in [3] it was -1.23 (inactive); in assay [4], -1.35 (inactive); in assay [10], 3.05 (inactive); in [12] it was 1.66 (inactive); in [13], -0.226 (inactive). Further, the z-score in assay [14] is -0.0275 (inactive); in [15], -0.327 (inactive); in [16], 0.35; in [17], -0.941 (inactive); in [18], 0.369 (inactive); in assay [19] it was -1.87. Besides, the z-score in assay [20] was 1.68.
As for `O=C1c2ccccc2[C@@]2(Cc3ccccc3N(CC(F)(F)F)C2=O)[C@H](c2ccc(CO)cc2)N1Cc1ccccc1C(F)(F)F`, the composite z-score was -0.388 in assay [1]; -1.04 in [5]; -0.224 in assay [6]; -1.41 in assay [7]; -0.322 in [8]; -0.643 in assay [9]. For the same compound, in assay [11], the composite z-score was -0.23. Further, the z-score in assay [2] is -1.02 (inactive); in assay [3], -0.556 (inactive); in assay [4], -1.56 (inactive); in assay [10], 1.43 (inactive); in assay [12], 0.0937 (inactive); in [13], -0.926 (inactive). Moreover, the z-score in assay [14] is 0.593 (inactive); in assay [15] it was -1.39 (inactive); in assay [16], 0.936; in [17], 0.0968 (inactive); in assay [18], 0.396 (inactive); in assay [19], 1.09. Further, in assay [20], the z-score is 1.73.
Consider `CC(C)N1C(=O)c2ccccc2[C@@H](C(=O)NCc2ccccc2)[C@@H]1c1ccc(CO)cc1`, for which the composite z-score in assay [1] was 0.0422; in assay [5], -1.17; in assay [6], -0.206; in [7] it was 0.81; in assay [8], 0.436; in assay [9] it was -0.49. The composite z-score in [11] was -0.15. Besides, the z-score was -0.144 (inactive) in assay [2]; 0.0279 (inactive) in assay [3]; -0.659 (inactive) in assay [4]; 1.12 (inactive) in assay [10]; 2.59 (inactive) in assay [12]; 0.425 (inactive) in [13]. The z-score is 0.884 (inactive) in [14]; 0.818 (inactive) in assay [15]; 0.325 in assay [16]; -0.00885 (inactive) in assay [17]; 0.454 (inactive) in [18]; -0.101 in [19]. In addition, the z-score in assay [20] is 0.538.
Consider `COCCCNC(=O)[C@@]1(Cc2ccccc2)N=C(c2ccc(OCCCO)cc2)O[C@H]1c1ccccc1N=[N+]=[N-]`, for which the composite z-score was determined as 0.834 in assay [1]; 0.356 in assay [5]; 0.49 in assay [6]; 0.544 in assay [7]; 0.449 in assay [8]; 0.475 in assay [9]. Moreover, the composite z-score in assay [11] was determined as 0.826. The z-score was -4.48 (inactive) in [2]; 1.74 (inactive) in [3]; -1.74 (inactive) in assay [4]; 1.78 (inactive) in [10]; 29.6 (active) in assay [12]; 27.1 (active) in [13]. Further, the z-score in [14] was 3.66 (inactive); in [15], 1.92 (inactive); in assay [16] it was 0.98; in [17] it was -0.14 (inactive); in assay [18] it was 0.523 (inactive); in assay [19] it was -1.57. Also, the z-score in [20] was -0.622.
